PubChem BioAssay (NCATS)
Records with an inconclusive call do not appear. Calls of active or inactive are those of the source. The call rests on the fitted dose curve; in most records, active means well fitted curve in the direction sought with a large enough effect; inconclusive means small, poorly fitted or top-dose-only effect, or another doubt; inactive means no such curve, though single readings can be large; an effect the other way counts as inactive or inconclusive.

Tests used:
MCC-13 = experiment: qHTS assay to identify novel small-molecules to repurpose for Merkel cell carcinoma treatment (AID 1296009); details: MCC and control cell lines, CellTiter-Glo viability, 72 h; series mostly up to 46 µM; further: nearly all actives have a fitted effect of over 60% in size
In short: (§1)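 Cells were incubated with compound for 72 hr at 37 degree celsius before CellTiter-Glo addition. Luminescence was normalized with no-cell wells as full cytotoxicity and DMSO as baseline.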

MKL-1 = experiment: as above; details: MCC and control cell lines, CellTiter-Glo viability, 72 h; series mostly up to 46 µM
In short: as §1

MKL-2 = experiment: as above; details: MCC and control cell lines, CellTiter-Glo viability, 72 h; series mostly up to 46 µM
In short: as §1

UISO = experiment: as above; details: MCC and control cell lines, CellTiter-Glo viability, 72 h; series mostly up to 46 µM
In short: as §1

WaGa = experiment: as above; details: MCC and control cell lines, CellTiter-Glo viability, 72 h; series mostly up to 46 µM
In short: as §1

C33A = experiment: Primary qHTS to identify gynecologic anti-cancer compounds using libraries of approved drugs and bioactive compounds (AID 1345084); details: Gynecologic cancer cell panel viability, ATPlite luminescence, 48 h; series mostly up to 57.5 µM; further: nearly all actives have a fitted effect of over 55% in size
In short: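 Five-point cytotoxicity, 48 h drug exposure at 37 C, 5% CO2, on cells seeded 16 h beforehand. ATP content read by ATPlite luminescence.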

MCC-26 = experiment: qHTS assay to identify novel small-molecules to repurpose for Merkel cell carcinoma treatment (AID 1296009); details: MCC and control cell lines, CellTiter-Glo viability, 72 h; series mostly up to 46 µM; further: nearly all actives have a fitted effect of over 60% in size
In short: as §1

NIH3T3 = experiment: as above; details: MCC and control cell lines, CellTiter-Glo viability, 72 h; at 44.8 µM (top of the series) unless noted
In short: as §1

Measured: Potency
Potency means the concentration at half of the fitted maximal effect.

CNCC[C@@H](Oc1ccccc1C)c1ccccc1
not listed: MCC-26 | NIH3T3
inactive: all other assays above

CCCCCCCCCCCCCCNCCO
inactive: MCC-13 | MCC-26 | WaGa

O=c1c(-c2ccccc2)c1-c1ccccc1
active: MKL-1 26.6 µM | MKL-2 13.3 µM | UISO 26.6 µM | WaGa 18.8 µM
inactive: MCC-26

O=C(CCCN1CCC(O)(c2ccc(Br)cc2)CC1)c1ccc(F)cc1
inactive: MCC-26 | MKL-1 | MKL-2 | C33A

COc1ccc(CCN2CCC(Nc3nc4ccccc4n3Cc3ccc(F)cc3)CC2)cc1
active: MCC-13 23.7 µM | MKL-2 13.3 µM | WaGa 21.1 µM

CC(=O)Oc1ccc2c(c1)CC[C@@H]1[C@@H]2CC[C@]2(C)[C@@H](O)CC[C@@H]12
inactive: MCC-13 | C33A

COc1cc(C=C2CCC/C(=C\c3ccc(O)c(OC)c3)C2=O)ccc1O
active: MCC-13 26.6 µM | MKL-1 4.22 µM | MKL-2 2.99 µM | UISO 21.1 µM | WaGa 5.31 µM

COc1cc(OC)cc(OC)c1
not listed: MCC-26 | NIH3T3
inactive: all other assays above

CN=C(NC#N)NCCSCc1csc(N=C(N)N)n1
not listed: MCC-26 | NIH3T3
inactive: all other assays above

CC(=O)Oc1ccc(C(c2ccc(OC(C)=O)cc2)c2ccccn2)cc1
inactive: MCC-13 | MKL-1 | MKL-2 | WaGa | C33A

Cc1ccccc1C(=O)Nc1ccc(C(=O)N2CCCC(N(C)C)c3ccccc32)cc1 (stereo not drawn)
not listed: MCC-26 | NIH3T3
inactive: all other assays above

CCOc1ccc2nc3cc(N)ccc3c(N)c2c1
active: MKL-1 5.96 µM | MKL-2 2.99 µM | UISO 8.41 µM | WaGa 2.11 µM
inactive: MCC-26

C/C=C(/C(=C/C)c1ccc(O)cc1)c1ccc(O)cc1
inactive: MCC-13 | MKL-1 | MKL-2 | UISO | C33A

CCCSS/C(CCO)=C(\C)N(C=O)Cc1cnc(C)nc1N
inactive: C33A
active: MCC-26 26.6 µM | MKL-1 21.1 µM | MKL-2 6.68 µM | UISO 29.9 µM

CCN(CC)C(=O)/C(C#N)=C/c1cc(O)c(O)c([N+](=O)[O-])c1
inactive: MCC-13 | MCC-26 | C33A

COCc1c(C(C)C)nc(C(C)C)c(/C=C/[C@@H](O)C[C@@H](O)CC(=O)O)c1-c1ccc(F)cc1
active: MCC-13 1.19 µM | MKL-1 0.75 µM | UISO 0.473 µM | WaGa 1.06 µM

C#C[C@]1(O)CC[C@H]2[C@@H]3CCc4cc(OC5CCCC5)ccc4[C@H]3CC[C@@]21C
inactive: MCC-13 | C33A

CN(C)C(=S)SC(=S)N(C)C
active: MCC-13 2.99 µM | MKL-2 3.35 µM | UISO 1.19 µM | C33A 15.8 µM

O=C(Nc1ccc(Oc2ccc(Cl)cc2)c(Cl)c1)c1cc(I)cc(I)c1O
not listed: MCC-26 | NIH3T3
inactive: all other assays above

O=C1[C@H]2CCCC[C@H]2C(=O)N1CCCCN1CCN(c2nsc3ccccc23)CC1
inactive: MCC-13 | MKL-1 | C33A
active: UISO 10.6 µM

CC(=O)O[C@]1(C(C)=O)CC[C@H]2[C@@H]3C[C@H](C)C4=CC(=O)CC[C@]4(C)[C@H]3CC[C@@]21C
not listed: MCC-26
inactive: all other assays above

COC1=CC(=O)C[C@@H](C)[C@]12Oc1c(Cl)c(OC)cc(OC)c1C2=O
inactive: MCC-13 | MCC-26 | MKL-2 | C33A

CCCCCCCCCCCCCCCCOP(=O)([O-])OCC[N+](C)(C)C
inactive: MCC-13 | MCC-26 | C33A

CC(C)(C)CC(C)(C)c1ccc(OCCOCC[N+](C)(C)Cc2ccccc2)cc1
inactive: MCC-13
active: MKL-1 1.06 µM | MKL-2 0.944 µM | UISO 8.41 µM | WaGa 1.5 µM
